The subject of experiment [1] is XIP peptide (Xip251-270) binding. As to the kind of experiment: small-molecule binders of XIP peptide, primary screen, biochemical, small-molecule microarray, fluorescence 635/667 nm, 0.1 µg/mL protein (AID 1182). To be noted: fluorescent protein binding, 635 nm, higher = more signal, called active from +8 up or from −8 down.
The subject of the next experiment is XIP peptide (Xip251-270). The experiment in a line: small-molecule binders of XIP peptide, primary screen, biochemical, small-molecule microarray, fluorescence 635/667 nm, 0.5 µg/mL protein (AID 1183). To be noted: small-molecule microarray binding, fluorescence 635 nm; higher = more signal.
Experiment [2] is described as follows: Plasmodium falciparum growth inhibition, primary screen, strain 3D7, DAPI fluorescence, 100 nL (AID 1184).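 Note: parasites grown inside human red blood cells in medium with human serum.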 To be noted: P. falciparum 3D7 growth, 3 d, higher = more signal.
The target of experiment [3] is Homeobox protein Hox-A13 (Mus musculus) (UniProt Q62424). As to the kind of experiment: inhibitors of HoxA13-DNA binding, primary screen, biochemical, fluorescence polarization, labeled oligonucleotide (AID 1185). To be noted: 15 min, higher = more signal, called active from +8 up or from −8 down. (In general: In fluorescence polarisation assays a small probe gives low polarisation when free and higher when bound to something large.)
Chain of Homeobox protein Hox-A13 (Mus musculus) (Q62424 whole entry, looked up): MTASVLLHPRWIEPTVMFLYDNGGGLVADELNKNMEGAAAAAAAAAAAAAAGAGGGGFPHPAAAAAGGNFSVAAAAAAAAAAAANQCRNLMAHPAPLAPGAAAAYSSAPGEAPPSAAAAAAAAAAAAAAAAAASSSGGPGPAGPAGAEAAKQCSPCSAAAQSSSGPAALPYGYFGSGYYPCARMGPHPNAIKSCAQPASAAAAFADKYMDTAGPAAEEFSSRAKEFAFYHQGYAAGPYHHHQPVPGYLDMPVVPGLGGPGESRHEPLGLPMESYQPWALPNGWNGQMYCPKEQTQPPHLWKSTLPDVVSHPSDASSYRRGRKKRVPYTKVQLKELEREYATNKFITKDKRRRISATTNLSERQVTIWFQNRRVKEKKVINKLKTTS

The source made the active and inactive calls.

On to `CC(=O)OC[C@H]1O[C@H](CCON=C[C@@H](C)[C@H](OCc2ccccc2)C(C)C)C=C[C@@H]1OC(C)=O`, for which the results for the composite z-score (in experiment [1]; in the experiment with XIP peptide (Xip251-270)) were 0.72 (inactive) and 0.165, respectively. The results for the z-score in experiment [2] and in experiment [3] were -0.219 and -4.91 (inactive), respectively.

On to `COC(=O)[C@H](C)NC(=O)CCC1CC(OC(=O)NCCc2ccc(F)cc2)CC2(CCCC(COC(=O)NCCc3ccc(Cl)cc3)O2)O1` (stereo partly drawn), for which the values for the composite z-score (in experiment [1]; in the experiment with XIP peptide (Xip251-270)) were 0.503 (inactive) and 0.729, respectively. Also, the results for the z-score in experiment [2] and in experiment [3] were -1.5 and -2.44 (inactive), respectively.

As to `O=C1[C@H]2[C@H]3[C@H](O)[C@H](O)CC(=NOC[C@@H](O)COCc4ccco4)[C@H]3CC[C@H]2C(=O)N1Cc1ccc2c(c1)OCO2`, the figures for the composite z-score (in experiment [1]; with XIP peptide (Xip251-270)) were 0.525 (inactive) and 0.127, respectively. Moreover, the results for the z-score in experiment [2] and in experiment [3] were 0.436 and -0.743 (inactive), respectively.

Take `O=C1[C@H]2[C@H]3[C@H](O)[C@H](O)CC(=NO[C@@H]4O[C@H](CO)[C@@H](O)[C@H](O)[C@H]4O)[C@@H]3CC[C@H]2C(=O)N1Cc1ccc2c(c1)OCO2`: the composite z-score was 0.297 (inactive) in experiment [1] and 0.567 with XIP peptide (Xip251-270). The z-score was -1.06 in experiment [2] and -2.63 (inactive) in experiment [3].

Take `CCc1cc2c(nc1CC)CCN(CCC(C)=NO[C@@H](C)c1cc(-c3c(C)cc(C)cc3C)no1)C2`: the composite z-score is -0.712 (inactive) in experiment [1] and 0.325 with XIP peptide (Xip251-270). The values for the z-score in experiment [2] and in experiment [3] were 0.319 and -2.85 (inactive), respectively.

`CCN1C(=O)[C@H]2[C@H]3[C@H](O)[C@H](O)CC(=NOCc4ccccc4)[C@H]3CC[C@H]2C1=O`: the composite z-score in experiment [1] is -0.0513 (inactive); with XIP peptide (Xip251-270), 0.172. For the same molecule, the z-score in experiment [2] was 0.783; in experiment [3], -1.15 (inactive).

As for `COC(=O)C1=C(C)[C@@H](O)[C@@H](C)[C@H](c2c(OC)c(OC)c(C)c(OC)c2OC)O1`, the composite z-score in experiment [1] was -0.252 (inactive); in the experiment with XIP peptide (Xip251-270), 0.562. Also, the z-score in experiment [2] was -0.717; in experiment [3] it was -0.388 (inactive).

Values taken from PubChem BioAssay.
